# Measurements: the emibetuzumab library of Makowski et al. (2022)
# This is one part of the list. The true hit rate is not given.
# B1: VH:VL chains; a variant is named by its letters at X, in order (parent)
# chain 1: QVQLVQSGAEVKKPGASVKVSCKASGYTFTDYXMHWVRQAPGQGLEWMGXVNPNXXXTTYNQKFEGRVTMTTDTSTSTAYMELRSLRSDDTAVYYCARXNXLDXWGQGTTVTVSS
# chain 2: DIQMTQSPSSLSASVGDRVTITCSVSSSVSSIYLHWYQQKPGKAPKLLIYSTSNLASGVPSRFSGSGSGTDFTLTISSLQPEDFATYYCQVYSGYPLTFGGGTKVEIK
# Variants of: B1
# Experiment: yeast display scFab, FACS + sequencing
# Conditions: with MET
# Procedure, shortened: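 A yeast surface library of scFab variants carrying heavy-chain CDR mutations went through two magnetic enrichment rounds on Protein A beads coated with HGFR-Fc, then FACS. For sorting, cells were labelled for 3 h at room temperature with 1 nM HGFR-Fc and anti-Myc in PBSB containing 1% milk, and the top 50% of antigen-positive cells were gated. Input and round-3 sorted populations were deep sequenced in two replicates. A sequence was called an antigen binder if it appeared in both antigen-positive samples and a non-binder if it appeared only in the input.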
row,Variant,antigen binding call
1,FRGRGFSA,no binding
2,YRGRGVSD,binds
3,YKGRGFSD,no binding
4,DTTGSDVY,no binding
5,ATGRAAGD,no binding
6,FRTGGSAD,binds
7,FRTEGSAD,binds
8,FETGGYVY,no binding
9,SEARSSSV,no binding
10,YATEGVWV,no binding
11,DARGGSSV,no binding
12,AEREADWV,no binding
13,VETGNDVA,no binding
14,YRGKDSGS,binds
15,YRGKDSGA,binds
16,YRGGDYGA,no binding
17,YRGKDAGA,binds
18,VRRGDSSD,binds
19,VRKKGVSS,no binding
20,VRAGDDSD,no binding
21,VEGGGSSS,no binding
22,VTGTGSSD,no binding
23,VRGKGSSD,binds
24,VRGKGSSS,binds
25,VAGTGSSD,no binding
26,VTGGDSSD,no binding
27,VRTADDGA,no binding

row,Variant,antigen binding call
1,VAATADVA,no binding
2,YKETGYAV,binds
3,YKGRGYAV,binds
4,YGGRGYAV,no binding
5,YKKTGYWV,no binding
6,YKGRGSLV,binds
7,YKGEGYGV,no binding
8,YKGRGYLV,binds
9,YKGEGDLV,no binding
10,YKEGAYAD,no binding
11,DAARGDSA,no binding
12,AKGGGDVV,no binding
13,YAEEGVGY,no binding
14,YRARGAVA,binds
15,YRARGVGA,binds
16,YRARGAGA,binds
17,YRARGFGA,no binding
18,SEARSSSY,no binding
19,VEEEGAGV,no binding
20,DTTKSDGV,no binding
21,SEARSAVA,no binding
22,YRERSSVA,binds
23,YRARSAWA,binds
24,YRARSSVA,binds
25,YRARSAVA,binds
26,DRARTFVA,no binding
27,SEARSAWA,no binding

row,Variant,antigen binding call
1,AEERASAF,no binding
2,VAGTGAVV,no binding
3,VAEKGDLS,no binding
4,VTTKSDLA,no binding
5,SAGKDDLA,no binding
6,DEGGTDVY,no binding
7,YTARGVSF,no binding
8,YRARGSVF,binds
9,YRARGSLF,binds
10,FGAATDGV,no binding
11,DTREGDGA,no binding
12,FAGRDAVV,no binding
13,DGGKNAGD,no binding
14,FKARDSSA,no binding
15,YKRGGSSY,binds
16,FKRGSSSY,binds
17,FKRRDSVY,no binding
18,YKKESDSY,no binding
19,VERGGDSY,no binding
20,YKRGSSSY,binds
21,DARGGSSY,no binding
22,YERRDVLY,no binding
23,YRKKSVGA,no binding
24,YRRGGVGA,binds
25,YRTEDVGA,no binding
26,YRRGSVGA,binds
27,YARRDVGA,no binding

row,Variant,antigen binding call
1,YREGGDGA,no binding
2,YRRGGDGA,binds
3,YEKGGDGA,no binding
4,AGGENDGD,no binding
5,SGTKGYWD,no binding
6,DTKAAAGD,no binding
7,VEGGGDGV,no binding
8,YRGRSASV,binds
9,YTGTSSSV,no binding
10,ARGRSDAV,no binding
11,YRGRSSSV,binds
12,DAGGASSV,no binding
13,FARETFGV,no binding
14,VETEGDWY,no binding
15,YRRRGVGV,binds
16,YGRRGFSV,no binding
17,YREEGDGV,no binding
18,YARRGSGV,no binding
19,YRRRGASV,binds
20,YRRRGDGV,binds
21,YRRRGSGV,binds
22,VETRSDVA,no binding
23,VTGTSDLY,no binding
24,VTAGDDVY,no binding
